Measured values from PubChem BioAssay (NCATS).
Where “and” joins values, the source holds several entries; their conditions need not be identical. Equal entries are not always repeated. Results filed as inconclusive are left out. Calls of active or inactive are those of the source. The call rests on the fitted dose curve; in most records, active means well fitted curve in the direction sought with a large enough effect; inconclusive means small, poorly fitted or top-dose-only effect, or another doubt; inactive means no such curve, though single readings can be large; an effect the other way counts as inactive or inconclusive.

Assays:
[1] = system: SC27B; assay: qHTS profiling for inhibitors of Plasmodium falciparum proliferation (AID 504749); further: nearly all actives have a fitted effect of over 60% in size; further: potency means the concentration at half of the fitted maximal effect; conditions: P. falciparum in erythrocytes, SYBR Green DNA, 72 h; series mostly up to 28.7 µM
In short: (§1)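 SYBR Green fluorescence of parasite DNA, read after lysis and overnight dark incubation, measured growth over 72 h in erythrocyte culture at 0.3% parasitemia and 2.5% hematocrit. Data normalised to DMSO and 0.29 uM artemisinin, with plate-drift correction.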

[2] = system: TAB109; assay: as above; conditions: P. falciparum in erythrocytes, SYBR Green DNA, 72 h; series mostly up to 28.7 µM
In short: as §1

[3] = system: TAB165; assay: as above; conditions: P. falciparum in erythrocytes, SYBR Green DNA, 72 h; series mostly up to 28.7 µM
In short: as §1

[4] = system: W2; assay: as above; conditions: P. falciparum in erythrocytes, SYBR Green DNA, 72 h; series mostly up to 28.7 µM
In short: as §1

[5] = system: HEK293; assay: Cytotoxic Profiling of Annotated Libraries Using Quantitative High-Throughput Screening (AID 1296008); conditions: Five cell lines viability, CellTiter-Glo ATP luminescence, 48-72 h; max response: active compounds read low; further: nearly all actives have a fitted effect of over 60% in size; further: potency means the concentration at half of the fitted maximal effect; on max response: on the % scale 0 is the no-effect control and ±100 the full control effect
In short: (§2)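 Cytotoxicity was measured as CellTiter-Glo ATP luminescence, read after 10 min at room temperature. Compound treatment of the cells lasted 48 or 72 hr at 37 degrees Celsius in a qHTS format.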

[6] = system: HaCat; assay: as above; conditions: Five cell lines viability, CellTiter-Glo ATP luminescence, 48-72 h; max response: active compounds read low
In short: as §2

[7] = system: KB-3-1; assay: as above; conditions: Five cell lines viability, CellTiter-Glo ATP luminescence, 48-72 h; max response: active compounds read low
In short: as §2

[8] = system: NIH3T3; assay: as above; conditions: Five cell lines viability, CellTiter-Glo ATP luminescence, 48-72 h; max response: active compounds read low
In short: as §2

[9] = system: MCC-13; assay: qHTS assay to identify novel small-molecules to repurpose for Merkel cell carcinoma treatment (AID 1296009); conditions: MCC and control cell lines, CellTiter-Glo viability, 72 h; series mostly up to 46 µM; further: nearly all actives have a fitted effect of over 60% in size; further: potency means the concentration at half of the fitted maximal effect
In short: (§3)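 Cell viability, measured as CellTiter-Glo luminescence, was normalized between DMSO and no-cell wells. The cells had been exposed to 8- or 11-point compound dilutions for 72 hr at 37 degree celsius.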

[10] = system: MCC-26; assay: as above; conditions: MCC and control cell lines, CellTiter-Glo viability, 72 h; series mostly up to 46 µM
In short: as §3

[11] = system: MKL-1; assay: as above; conditions: MCC and control cell lines, CellTiter-Glo viability, 72 h; series mostly up to 46 µM
In short: as §3

[12] = system: MKL-2; assay: as above; conditions: MCC and control cell lines, CellTiter-Glo viability, 72 h; series mostly up to 46 µM
In short: as §3

[13] = system: UISO; assay: as above; conditions: MCC and control cell lines, CellTiter-Glo viability, 72 h; series mostly up to 46 µM
In short: as §3

[14] = system: C33A; assay: Primary qHTS to identify gynecologic anti-cancer compounds using libraries of approved drugs and bioactive compounds (AID 1345084); conditions: Gynecologic cancer cell panel viability, ATPlite luminescence, 48 h; series mostly up to 57.5 µM; further: on the % scale 0 is the no-effect control and ±100 the full control effect; nearly all actives have a fitted effect of over 55% in size
In short: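 In this quantitative HTS, cell killing is estimated from loss of ATP-dependent luciferase light. Cells see five compound concentrations over a 48 h exposure.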

[15] = system: WaGa; assay: qHTS assay to identify novel small-molecules to repurpose for Merkel cell carcinoma treatment (AID 1296009); conditions: MCC and control cell lines, CellTiter-Glo viability, 72 h; series mostly up to 46 µM; further: nearly all actives have a fitted effect of over 60% in size; further: potency means the concentration at half of the fitted maximal effect
In short: as §3

[16] = system: HACAT; assay: as above; conditions: MCC and control cell lines, CellTiter-Glo viability, 72 h; at 44.8 µM (top of the series) unless noted
In short: as §3

[17] = system: TAB113; assay: qHTS profiling for inhibitors of Plasmodium falciparum proliferation (AID 504749); further: nearly all actives have a fitted effect of over 60% in size; further: potency means the concentration at half of the fitted maximal effect; conditions: P. falciparum in erythrocytes, SYBR Green DNA, 72 h; series mostly up to 28.7 µM
In short: as §1

[18] = system: NIH3T3; assay: qHTS assay to identify novel small-molecules to repurpose for Merkel cell carcinoma treatment (AID 1296009); conditions: MCC and control cell lines, CellTiter-Glo viability, 72 h; at 44.8 µM (top of the series) unless noted; further: nearly all actives have a fitted effect of over 60% in size; further: potency means the concentration at half of the fitted maximal effect
In short: as §3

CCOC(=O)N1CCC(=C2c3ccc(Cl)cc3CCc3cccnc32)CC1
inactive: Potency [2] | max response [6] -16.9% and -8.21% | outcome [7] | max response [8] -21% and -12% | Potency [9] | Potency [10] | Potency [11] | Potency [12] | Potency [13] | Potency [14]
active: Potency [1] 6.31 µM | Potency [3] 2.51 µM | Potency [4] 8.49 µM | Potency [5] 18.7 µM and 18.8 µM

CCOC(=O)C1=C[C@@]2(CC)CCCN3CCc4c(n1c1ccccc41)[C@H]32
active: Potency [4] 4.78 µM

NC(=O)c1ccc(-c2nc(-c3ccc4c(c3)OCCO4)c(-c3ccccn3)[nH]2)cc1
inactive: max response [6] -0.259% | max response [8] -6.71% | Potency [9] | Potency [10] | Potency [11] | Potency [13] | Potency [15]

Cc1cccc(-c2[nH]c(C(C)(C)C)nc2-c2ccc3nccnc3c2)n1
inactive: outcome [6] | outcome [16] | Potency [9]
active: Potency [5] 3.72 µM | Potency [7] 14.8 µM | Potency [11] 2.64 µM | Potency [13] 2.96 µM | Potency [15] 2.64 µM

N[C@@H]1CONC1=O
inactive: Potency [1] | Potency [17] | Potency [3] | Potency [4] | Potency [14]

COCCNCCCn1c(C(=O)CF)c(-c2ccc(C)cc2)c2c(N)ncnc21
inactive: max response [6] -0.681% | max response [7] -1.17% | Potency [9] | Potency [10] | Potency [11] | Potency [12] | Potency [13] | Potency [15]

Nc1nccc(-c2ccc3noc(-c4ccc(Cl)cc4)c3c2)n1
inactive: max response [6] -32.6% | max response [7] 5.59% | max response [8] -8.8% | Potency [9] | Potency [10] | Potency [11] | Potency [12] | Potency [15]

CCn1c(-c2nonc2N)nc2c(C#CC(C)(C)O)ncc(OC[C@H]3CCCNC3)c21
inactive: outcome [6] | outcome [8] | outcome [16] | Potency [9] | Potency [10] | Potency [11] | Potency [12] | outcome [18] | Potency [13] | Potency [15]
active: Potency [5] 0.0469 µM | Potency [7] 9.35 µM

CC(C)(C)OC(=O)CN(Cc1ccc(Cl)cc1)Cc1ccc([N+](=O)[O-])s1
inactive: outcome [6] | max response [7] 0.3% | max response [8] 1.62% | outcome [16] | Potency [9] | Potency [10] | Potency [11] | Potency [13] | Potency [15]

Oc1ccc(C2CNCCc3c2cc(O)c(O)c3Cl)cc1 (stereo not given)
inactive: Potency [1] | Potency [2] | Potency [17] | Potency [3] | Potency [14]

Cc1cc(Nc2nc(N[C@@H](C)c3ncc(F)cn3)ncc2Cl)n[nH]1
inactive: Potency [9] | Potency [10] | Potency [14]
active: Potency [5] 7.31 µM | Potency [6] 6.51 µM | Potency [8] 8.2 µM

CCn1cc(C(=O)O)c(=O)c2cc(F)c(N3CCNC(C)C3)c(F)c21 (stereo not given)
inactive: outcome [16] | Potency [9] | Potency [10] | Potency [11] | Potency [12] | outcome [18] | Potency [13] | Potency [15] | Potency [14]

Nc1nc2c(ncn2COCCO)c(=O)[nH]1
inactive: Potency [1] | Potency [2] | Potency [17] | Potency [3] | Potency [4] | Potency [14]

Cc1cc(-c2ccc(CC(=O)Nc3ccc(-c4cccnc4)cc3)cc2)ccn1
active: Potency [5] 9.35 µM
inactive: outcome [6] | outcome [16] | Potency [9] | Potency [10] | Potency [11] | Potency [15]

Cc1cccc(-c2nn(C(=S)Nc3ccccc3)cc2-c2ccnc3ccccc23)n1
inactive: max response [6] -21.4% | max response [7] -23.5% | Potency [9] | Potency [10] | Potency [11] | Potency [12] | Potency [13]

OCCC#Cc1nc(-c2ccc(F)cc2)c(-c2ccncc2)n1CCCc1ccccc1
inactive: max response [6] 4.71% | max response [7] 6.14% | outcome [8] | Potency [9] | Potency [10] | Potency [11] | outcome [18] | Potency [13]

Cc1oncc1C(=O)Nc1ccc(C(F)(F)F)cc1
active: Potency [4] 3.22 µM
inactive: Potency [1] | Potency [2] | Potency [17] | Potency [3]
